From PubChem BioAssay (EPA / NIEHS) come the findings set out here.

Records with an inconclusive call do not appear. Activity calls are given as the source filed them. The calls were made as follows: active = hit-call score of the fitted dose curve at least 0.9, where 1 is the maximum; inconclusive = response in the unintended direction; inactive = score below 0.9.

This experiment can be described thus: ATG_XTT_Cytotoxicity: Cytotoxicity Assessment in the Attagene TRANS-FACTORIAL HepG2 Assay (AID 2283584).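 As to AC50: cells exposed to compound for 24 h before reading; active means loss of viability signal versus DMSO baseline.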 Here is the method:
ATG_XTT_Cytotoxicity is a cell-based, single-readout assay that uses HepG2, a human liver cell line, with measurements taken at 24 hours after chemical dosing in a 24-well plate.ATG_XTT_Cytotoxicity is one of one assay component(s) measured or calculated from the ATG_XTT_Cytotoxicity assay. It is designed to make measurements of cell number, a form of viability reporter, as detected with […] signals by XTT cytotoxicity assay technology.Data from the assay component ATG_XTT_Cytotoxicity was analyzed into 1 assay endpoint. This assay endpoint, ATG_XTT_Cytotoxicity, was analyzed in the positive analysis fitting direction relative to DMSO as the negative control and baseline of activity. Using a type of viability reporter, loss-of-signal activity can be used to understand changes in the viability. Furthermore, this assay endpoint can be referred to as a primary readout, because the performed assay has only produced 1 assay endpoint. To generalize the intended target to other relatable targets, this assay endpoint is annotated to the cell cycle intended target family, where the subfamily is cytotoxicity.
Human liver HepG2 cells are transiently transfected with multiple reporter transcription units (MRTUs) in 6-well plates using FuGene 6 reagent (Roche; 3 ml FuGene/1 mg DNA). The MRTU constructs are regulated by a cis-regulating element (promoter). […] A major difference between the CIS and TRANS system is that in CIS activities of endogenous TFs are measured, whereas the TRANS assay evaluates changes in activities of exogenous, chimeric NR-Gal4 proteins. […] At the end of 24 hour incubation, total RNA was isolated using TriZol reagent (Invitrogen). The isolated RNA is then reverse-transcribed using oligo(dT) primer and Mo-MLV reverse transcriptase (Invitrogen) with DNAse I (Ambion) treatment for 30 min. The one-tenth of the produced cDNA was amplified by PCR using Taq DNA polymerase (Invitrogen) and two reporter sequence-specific primers. The PCR products were fluorescently labeled by primer extension with 6-arboxyfluorescein (6-FAM) 5'-labeled reporter sequence-specific primer (2 min at 95 C, 20 s at 68 C and 10 min at 72 C) and these products were digested with 5U of HpaI (New England Biolabs) for 2h at 37 C. The fragments were purified using Qiaquick PCR columns (Qiagen), analyzed on an ABI 3130xL genetic analyzer (Applied Biosystems) with peak positions identified by using a set of X-rhodamine (ROX)-labeled MapMarker1000 molecular weight standards (BioVentures). The raw capillary electrophoresis data was processed using Attagraph software (Attagene).
`CC(=Cc1ccccc1)[N+](=O)[O-]`: the AC50 was 23.6 µM (active).

For the compound `CCOP(=O)(OCC)OC(=CCl)c1ccc(Cl)cc1Cl`, the compound was called inactive.

As for `Cc1cc(C)cc(C)c1`, the result was inactive.

Consider `O=c1oc2ccccc2c(O)c1C(CC(O)c1ccc(-c2ccc(Br)cc2)cc1)c1ccccc1` (stereo not given), for which the compound was classed as inactive.

For `CC(C)(C)c1ccccc1O`, the call was inactive.

Take `OC(c1ccc(Cl)cc1)(c1ccc(Cl)cc1)c1cccnc1`: the AC50 is 67.7 µM (active).

Turning to `CN(CCCC(O)c1cccnc1)N=O` (stereo not given), the call was inactive.

With `O=C/C(Cl)=C(/Cl)C(=O)O`, the result was inactive.

Turning to `Cc1ccc2nc3sc(=O)sc3nc2c1`, the compound was called inactive.

As to `O=NN1CCCCCCC1`, the compound was classed as inactive.

With `CCOC(=O)CC(=O)CCl`, the outcome was inactive.

Turning to `Cc1cccc(OP(=O)(Oc2cccc(C)c2)Oc2cccc(C)c2)c1`, the outcome was inactive.

In the case of `CCCSP(=S)(OCC)Oc1ccc(Cl)cc1Cl` (stereo not given), the result was inactive.

For `Cc1cc(Cl)ccc1OC(C)C(=O)O` (stereo not given), the call was inactive.

For `CCOP(=S)(OCC)Oc1ccc(Cl)cc1Cl`, the compound was called inactive.

On to `Clc1cc(C(Cl)(Cl)Cl)cnc1Cl`, for which the compound was classed as inactive.

For `Cc1cc(SCc2sc(-c3ccc(C(F)(F)F)c(F)c3)nc2C)ccc1OCC(=O)O`, the compound was called inactive.

On to `[F][Sn]([c]1ccccc1)([c]1ccccc1)[c]1ccccc1`, for which the half-maximal activity concentration (AC50) was 1.35 µM (active).

On to `O=[N+]([O-])c1c2ccccc2cc2ccccc12`, for which the compound was called inactive.

For the compound `N#CCCC(Br)(C#N)CBr` (stereo not given), the compound was called inactive.

As to `COCCl`, the compound was classed as inactive.

Regarding `OCC(c1ccc(Cl)cc1)c1ccc(Cl)cc1`, the compound was classed as inactive.

Consider `CCC[N+](CCC)(CCC)CCC`, for which the call was inactive.

With `O=C(NC(=O)c1c(F)cccc1F)Nc1cc(Cl)c(Oc2ncc(C(F)(F)F)cc2Cl)c(Cl)c1`, the result was inactive.

As to `c1ccc2sc(SNC3CCCCC3)nc2c1`, the result was inactive.

On to `N#Cc1ccccc1Cl`, for which the compound was called inactive.

Consider `CCOP(=S)(OCC)O/N=C(\C#N)c1ccccc1`, for which the call was inactive.

Consider `O=NN1CCOCC1`, for which the compound was called inactive.

For `O=[N+]([O-])c1cccc2ccccc12`, the call was inactive.

With `C#C[C@]1(O)CC[C@H]2[C@@H]3CCC4=CC(=O)CC[C@]4(C)[C@H]3CC[C@@]21C`, the compound was called inactive.

Take `C=CCc1ccccc1O`: the result was inactive.

`CCCCS(=O)(=O)Cl`: the outcome was inactive.

Turning to `COP(=S)(OC)Oc1cc(Cl)c(I)cc1Cl`, the concentration at half-maximal activity (AC50) is 157 µM (active).

Turning to `NC(=O)c1ccc(N)nc1`, the outcome was inactive.

On to `N#Cc1ccc(Cl)cc1`, for which the outcome was inactive.

Take `CC1(C)[C@H](/C=C2\CCSC2=O)[C@@H]1C(=O)OCc1coc(Cc2ccccc2)c1`: the compound was classed as inactive.

Turning to `C=C(C)[C@@H]1CC=C(C=O)CC1`, the outcome was inactive.

Consider `Nc1nc(=S)[nH][nH]1`, for which the compound was classed as inactive.

`CN(C)[C@@H]1C(=O)C(C(N)=O)=C(O)[C@@]2(O)C(=O)C3=C(O)c4c(O)ccc(Cl)c4[C@@](C)(O)[C@H]3C[C@@H]12`: the call was inactive.

As to `CC(C)[N+](=O)[O-]`, the call was inactive.

By AC50 is commonly meant the concentration giving half of the maximal activity seen.
